This is a sample that favours compounds with a hit; in the whole collection about 2.5% have one here.
NSD2 HMT inh: NSD2 (human) methyltransferase inhibition; NSD2 peptide methylation, AlphaScreen, 120 min; inhibition, % at 12.5 µM; 310,000 tested, 0.54% active; AID 743445; in the data active = inhibition above about 50%
RAD52 inh: blocks human RAD52 DNA annealing; 360,000 tested, 0.46% active; inhibition, % at 18.7 µM; P43351; recombinant RAD52 DNA annealing, FRET fluorescence;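 active = every replicate showing at least 50% inhibition; inconclusive = mean inhibition at least 50% but not in every replicate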
Target sequence (P43351 whole entry, looked up): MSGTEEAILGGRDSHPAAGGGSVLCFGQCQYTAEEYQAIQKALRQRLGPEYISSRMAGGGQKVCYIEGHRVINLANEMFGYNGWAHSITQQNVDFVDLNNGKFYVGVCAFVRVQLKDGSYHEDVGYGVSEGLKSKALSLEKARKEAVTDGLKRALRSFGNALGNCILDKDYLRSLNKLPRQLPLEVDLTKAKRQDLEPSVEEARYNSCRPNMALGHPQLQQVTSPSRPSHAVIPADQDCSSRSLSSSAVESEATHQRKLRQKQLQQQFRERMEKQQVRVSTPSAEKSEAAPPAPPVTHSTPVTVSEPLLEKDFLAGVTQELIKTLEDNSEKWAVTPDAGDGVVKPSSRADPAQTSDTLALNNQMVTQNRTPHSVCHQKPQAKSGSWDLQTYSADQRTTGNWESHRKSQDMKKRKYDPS
AF4-AF9 inh: inhibitors of human MLL-AF4/AF9 interaction; inhibition, % at 10 µM; AlphaScreen, biotin-AF4 peptide binding to FLAG-AF9; 350,000 tested, 0.47% active;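 active = every replicate reaching a set inhibition limit, whatever the replicate mean, cut at about 25% in these data; inconclusive = mean inhibition reaches that limit but some replicates miss it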;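 also: 0% = plate neutral control median and 100% = total signal loss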
Ecoli rRNA inh: selective bacterial rRNA inhibition in E. coli; E. coli WT GFP vs humanized-ribosome RFP mutants, fluorescence, 24 h; stronger effect = lower value; DMSO median 0, no signal -100; GFP signal change (wild-type ribosome), % (test concentration not listed); 350,000 tested, 1.6% active;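 active = significant combined selectivity score with lowered wild-type GFP, culture density cut under 30%, mutant RFP and density less affected; inactive = any of these conditions unmet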
Casp6 inh: inhibitors of human caspase-6; 350,000 tested, 0.53% active; inhibition, % at 12.5 µM; purified caspase-6, Z-VEID-R110 cleavage fluorescence;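 active = mean inhibition across replicates at least about 35%, with every replicate also reaching that limit, limit read from the data; inconclusive = only one of the two criteria met; inactive = neither criterion met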;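 also: 0% = median of neutral control wells and 100% = no fluorescence left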
Alpha interfer: counter-screen: AlphaScreen signal interference | shares compounds with AF4-AF9 inh | signal luminescence | AC50, µM (series often up to 12 µM), for the others: at the highest dose activity change, negative = inhibition | 530 tested, 45% active; cut-off not given, nearly all actives have AC50 up to about 14 µM
DNA binder FP: DNA binding artifact in RAD52 counter-screen. 1,000 tested, 8% active. shares compounds with RAD52 inh. AC50, µM. AID 652128. Salmon sperm DNA/acridine orange FP displacement;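 active = fitted half-maximal concentration for signal loss at or below twice the highest dose tested, in every separate run, actives reach about 64 µM in these data; inconclusive = runs disagree, or flat partial signal loss, or poor fit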
AlphaScreen art: interferes with AlphaScreen signal, flagging NSD2 false positives; shares compounds with NSD2 HMT inh; AlphaScreen artifact counterscreen, preloaded methylated H4 peptide; AC35, µM (doses to about 10 µM), for the others: at the top dose activity change, negative = signal loss; 1,500 tested, 9.4% active; AID 1053174; call rule not given here
Starred values were filed as active, the others as inactive; i = inactive; ? = inconclusive; . = not tested or not shown; ! = not confirmed by another sample.

SMILES | NSD2 HMT inh | RAD52 inh | AF4-AF9 inh | Ecoli rRNA inh | Casp6 inh | Alpha interfer | DNA binder FP | others
COc1cc(Nc2c3ccccc3nc3ccccc23)cc(OC)c1OC | 17 | 55* | 31* | -25 | 3 | 13µM* | i
COCC(=O)N(C)C[C@@H]1Oc2ncc(-c3ccccc3F)cc2C(=O)N([C@@H](C)CO)C[C@H]1C | . | -2 | -3 | 1 | -3 | . | .
NCCCCCNC(=O)[C@@H]1C[C@@H]2C(=O)N[C@@H](Cc3ccccc3)C(=O)N2[C@@H]1c1ccc(O)cc1 | . | 15 | 1 | . | -10 | . | .
COc1ccccc1CNC(=S)Nc1ccc2nc(N3CCN(C)CC3)cc(C)c2c1 | . | 77* | 27* | -15 | -1 | . | i
COc1ccc(C2=Nn3c(nnc3-c3ccccc3F)SC2)cc1OC1CCCC1 | . | -9 | 11 | -37 | 1 | . | i
CC(=O)C1=C(O)C(=O)N(CCc2c[nH]c3ccccc23)C1c1ccc(C)cc1 (centres undefined) | 2 | -37 | 1 | -12 | 3 | . | .
Oc1cccc(/C=N/Nc2cc(N3CCOCC3)nc(N3CCOCC3)n2)c1 | 23 | . | . | . | . | . | .
COc1cc(OC)c2c(-c3ccccc3)cc(=O)oc2c1C(CCN1CCCCC1)c1ccc2c(c1)OCO2 (centres undefined) | . | 32 | 36* | -54 | 10 | -28% | .
COCCNC(=O)C[C@H]1CC[C@@H]2[C@H](COc3ccc(NC(C)=O)cc3C(=O)N2C)O1 | . | . | . | 0 | . | . | .
Cc1cccc(C)c1N=Nc1c(C)cc(O)cc1C | 58* | 1 | 35* | -29 | 3 | 10µM* | .
CN1CCN(c2ccc(S(=O)(=O)N3CCCCC3)cc2NC(=O)/C=C/c2ccc(Cl)c([N+](=O)[O-])c2)CC1 | 5 | 5 | ? | -50 | -2 | 2% | .
C[C@@H]1CN([C@H](C)CO)C(=O)c2cc(C3=CCCCC3)cnc2O[C@@H]1CN(C)Cc1ccccc1F | . | 1 | 1 | 4 | -1 | . | .
OCCN1CCN(CCCN2c3ccccc3Sc3ccc(Cl)cc32)CC1 | . | 102* | 40* | -57 | -8 | -32% | i
CCN(CCCNc1cc2c(c(N)c1S(=O)(=O)O)C(=O)c1ccccc1C2=O)c1ccccc1 | . | -52 | 61* | -18 | 15 | 7.6µM* | .
O=C(C[C@H]1CC[C@H](NC(=O)C2CCOCC2)[C@@H](CO)O1)NCc1ccccc1Cl | . | 17 | 2 | -1 | -7 | . | .
Cc1cccc(C)c1NC(=O)CN1CCCC1 | -2 | -9 | -2 | 5 | 2 | . | .
COc1cc2c(oc(=O)c3cc(C)cc(OC)c32)c2c(C3OC(C)C(O)C(C)(O)C3O)ccc(O)c12 (centres undefined) | 86* | 73* | -1 | 8 | 28 | . | i | AlphaScreen art=-2%
O=C(c1ccc(-c2cc(O)c3ncccc3c2)cc1)N1CCNCC1 | . | 101* | 92* | -13 | -79 | 3.9µM* | i
COCCNC(=S)Nc1ccc2nc(N3CCN(C)CC3)cc(C)c2c1 | 4 | 52* | 8 | 2 | -34 | . | i
N=C(N)c1ccc(/C=C/c2ccc(C(=N)N)cc2O)cc1 | 13 | 97* | 61* | 33 | -50 | -29% | i
COc1ccc2nc3ccccc3nc2c1N | 41 | 1 | ? | -7 | 5 | 12µM* | .
O=C(C[C@H]1CC[C@@H](NC(=O)c2cccc(F)c2)[C@@H](CO)O1)NCc1ccccc1 | . | 2 | -2 | 6 | 2 | . | .
Nc1nc(Nc2ccccc2F)nc(NCc2ccccc2)c1[N+](=O)[O-] | 1 | -42 | 0 | . | -2 | . | .
CCN(Cc1ccccc1)c1ccc(/C=N/N=C(N)N)cc1 | 25 | 92* | 53* | -58 | 4 | 10µM* | i
C[C@@H]1CN([C@H](C)CO)C(=O)c2cc(NS(=O)(=O)c3cccs3)ccc2O[C@H]1CN(C)S(=O)(=O)c1cccs1 | . | . | . | -4 | . | . | .
SMILES | NSD2 HMT inh | RAD52 inh | AF4-AF9 inh | Ecoli rRNA inh | Casp6 inh | Alpha interfer | DNA binder FP | others
Oc1ccccc1C=NCCN1CCN(CCN=Cc2ccccc2O)C1c1ccccc1O (centres undefined) | 0 | 66* | 30* | 9 | -343 | 13% | i
Cc1noc(C)c1NC(=O)N(C)C[C@@H]1Oc2ccc(NC(=O)Cc3cn(C)c4ccccc34)cc2C(=O)N([C@H](C)CO)C[C@H]1C | . | -5 | -11 | -3 | 0 | . | .
C[C@H]1CN([C@@H](C)CO)S(=O)(=O)c2ccc(C#CCN(C)C)cc2O[C@@H]1CN(C)Cc1ccccc1F | . | -27 | 21 | -39 | 2 | . | .
Cc1cc(C)cc(OCC(O)CN2CCC(CN3C(=O)c4cccc5cccc(c45)C3=O)CC2)c1 (centres undefined) | 0 | 95* | 30* | -55 | 2 | -33% | i
COC(=O)c1ccc(CCc2cc(O)ccc2O)cc1 | 3 | . | . | . | . | . | .
O=C1c2c(O)ccc(O)c2C(=O)c2c(NCCNCCO)ccc(NCCNCCO)c21 | 92* | 102* | 97* | . | -238 | 0.35µM* | 1.5µM*! | AlphaScreen art=2µM*
Cc1ccc2nc(-c3ccc(NC(=S)NC4CC(C)(C)NC(C)(C)C4)cc3)sc2c1 | 6 | 95* | 45* | -37 | 30 | -22% | i
O=C(N/N=C/c1sc(N2CCCCC2)nc1-c1cccs1)C1CC1 | -7 | -44 | 23 | -18 | 1 | -20% | .
Cc1ccc(C)c(S(=O)(=O)N2CCN(Cc3ccc(O)c4ncccc34)CC2)c1 | 6 | -13 | 82* | -58 | 5 | -31% | .
CCOC(=O)c1c(-c2ccc(-c3ccccc3)cc2)csc1NC(=O)CNCCN(C)C | 34 | 95* | 31* | -59 | -216 | -32% | i
C[C@@H]1CN([C@H](C)CO)C(=O)c2ccccc2-c2ccccc2CO[C@@H]1CN(C)C(=O)Oc1ccccc1 | . | . | . | -4 | . | . | .
CC1CN(C)C(C)c2c1oc1ccc(N)cc21 (centres undefined) | . | 95* | 35* | 1 | -19 | -26% | i
O=C(C1CCCCC1)N1CC(=O)N2[C@H](CO)[C@@H](c3ccc(-c4cccnc4)cc3)[C@@H]2C1 | . | -7 | -1 | 3 | -2 | . | .
CC1NC(=O)NC1CCCCCC(=O)Nc1ccc(F)c(Cl)c1 (centres undefined) | 103* | -20 | 93* | -18 | -6 | 0.6µM* | . | AlphaScreen art=3.8µM*
O=C(C[C@H]1C[C@@H]2c3cc(NC(=O)Nc4ccccc4)ccc3O[C@@H]2[C@H](CO)O1)NCCN1CCCCC1 | . | 12 | 11 | 3 | 1 | . | .

Assay outcomes from PubChem BioAssay.
